# Source: PubChem BioAssay (EPA / NIEHS)
# Values joined by “and” are separate entries in the source; they are usually repeats but may differ in a detail not shown here. Equal values may be shown once. Inconclusive results are not listed. Some compounds were tested as several samples or in several runs, with calls that do not always agree. Active and inactive are the calls of the source. The calls were made as follows, unless noted: active = hit-call score of the fitted dose curve at least 0.9, where 1 is the maximum; inconclusive = response in the unintended direction; inactive = score below 0.9.
# What was measured:
# [1] = read-out: TIMP1, TIMP1 (gene 7076); test: LTEA_HepaRG_TIMP1: Life Technologies and Expression Analysis (LTEA) Assay for TIMP1 using HepaRG (AID 2283534; active = hit-call score of the fitted dose curve at least 0.9, where 1 is the maximum; inactive = score below 0.9); settings: mRNA level, 48 h; actives raise or lower the signal
# How it was run: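 TIMP1 induction or repression in HepaRG cells after 48 h chemical exposure (eight concentrations, highest 100 uM), assessed by normalized qRT-PCR with bidirectional fitting to DMSO controls.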
# [2] = read-out: Tumor necrosis factor receptor 1 (TNFRSF1A), TNFRSF1A (gene 7132); test: LTEA_HepaRG_TNFRSF1A: Life Technologies and Expression Analysis (LTEA) Assay for Tumor necrosis factor receptor 1 (TNFRSF1A) using HepaRG (AID 2283535; active = hit-call score of the fitted dose curve at least 0.9, where 1 is the maximum; inactive = score below 0.9); settings: mRNA level, 48 h; actives raise or lower the signal
# How it was run: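 Assay uses 48 h chemical treatment of differentiated HepaRG monolayers, tested in duplicate at eight concentrations from 100 uM downward in 0.5% DMSO. mRNA is normalized to ACTB, GAPDH and POLR2A, with induction or suppression fitted relative to vehicle.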
# [3] = read-out: UDP glucuronosyltransferase (UGT1A1), UGT1A1 (gene 54658); test: LTEA_HepaRG_UGT1A1: Life Technologies and Expression Analysis (LTEA) Assay for UDP glucuronosyltransferase (UGT1A1) using HepaRG (AID 2283538; active = hit-call score of the fitted dose curve at least 0.9, where 1 is the maximum; inactive = score below 0.9); settings: mRNA level, 48 h; actives raise or lower the signal
# How it was run: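 mRNA induction or loss of UGT1A1, by TaqMan qRT-PCR, in duplicate HepaRG wells after 48 h exposure to half-log dilutions topping at 100 uM; DMSO (0.5%) served as baseline.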
# [4] = read-out: UDP glucuronosyltransferase (UGT1A6), UGT1A6 (gene 54578); test: LTEA_HepaRG_UGT1A6: Life Technologies and Expression Analysis (LTEA) Assay for UDP glucuronosyltransferase (UGT1A6) using HepaRG (AID 2283539; active = hit-call score of the fitted dose curve at least 0.9, where 1 is the maximum; inactive = score below 0.9); settings: mRNA level, 48 h; actives raise or lower the signal
# How it was run: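 Measures mRNA change in HepaRG hepatic cells exposed 48 h to chemicals (eight-point, maximum 100 uM, 0.5% DMSO vehicle) in serum-free induction medium. Expression normalized to endogenous controls; DMSO served as negative control and baseline.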
# [5] = read-out: X-box binding protein 1 (XBP1), XBP1 (gene 7494); test: LTEA_HepaRG_XBP1: Life Technologies and Expression Analysis (LTEA) Assay for X-box binding protein 1 (XBP1) using HepaRG (AID 2283540; active = hit-call score of the fitted dose curve at least 0.9, where 1 is the maximum; inactive = score below 0.9); settings: mRNA level, 48 h; actives raise or lower the signal
# How it was run: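 Eight concentrations (half-log, highest 100 uM, 0.5% DMSO) tested in duplicate on HepaRG cells over 48 h in serum-free induction medium; qRT-PCR of XBP1 normalised to ACTB, GAPDH, POLR2A.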
# [6] = LTEA_HepaRG_LDH_cytotoxicity: Cytotoxicity Assessment in the Life Technologies and Expression Analysis (LTEA) Assay (AID 2283563);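 as to AC50: LDH activity released into spent culture medium as a marker of cell death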
# How it was run: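 Spent-medium LDH after 48 h chemical exposure of HepaRG cells in serum-free induction medium; eight concentrations, half-log dilutions from 100 uM, duplicate wells, fitted upward relative to 0.5% DMSO.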
# [7] = Tanguay_ZF_120hpf_MORT_legacy: (Legacy) Oregon State University Tanguay Lab 120 Hour Post-fertilization zebrafish Assay for Mortality (AID 2283633)
# How it was run: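 Single dechorionated Tropical 5D embryos were held with test chemical (0.64% DMSO final) from 6 to 120 hpf at 28C under foil. Deaths at 24 or 120 hpf were recorded as binary calls, analysed for increase over DMSO controls.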
# [8] = Tanguay_ZF_120hpf_AXIS_legacy: (Legacy) Oregon State University Tanguay Lab 120 Hour Post-fertilization zebrafish Assay for Body Axis Malformation (AID 2283635);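 as to AC50: potency for an increased fraction of larvae scored with body axis malformation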
# How it was run: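 Each dechorionated embryo was exposed alone from 6 hpf, with DMSO at 0.64% (vol/vol) and trimethyltin chloride 5 uM as positive control. Axis malformation was recorded at 120 hpf unless the embryo had died.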
# [9] = Tanguay_ZF_120hpf_EYE_legacy: (Legacy) Oregon State University Tanguay Lab 120 Hour Post-fertilization zebrafish Assay for Eye Malformation (AID 2283636);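 also: binary presence or absence of eye malformation scored by brightfield in 120 hpf larvae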
# How it was run: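 5D wild-type embryos, pronase-dechorionated at 4 hpf; static exposure 6–120 hpf, 28C, dark; DMSO 0.64% final; 5uM trimethyltin chloride positive control. Binary eye-defect scoring at 120 hpf; dead embryos not scored.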
# [10] = Tanguay_ZF_120hpf_SNOU_legacy: (Legacy) Oregon State University Tanguay Lab 120 Hour Post-fertilization zebrafish Assay for Snout Malformation (AID 2283637)
# How it was run: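 Binary brightfield scoring of snout malformation at 120 hpf. Dechorionated 5D wild-type embryos, one per well, static exposure from 6 hpf at 28C, sealed and dark; final DMSO 0.64% (vol/vol), DMSO as baseline; 5uM trimethyltin chloride positive control.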
# [11] = read-out: Thyroid Hormone Responsive (THRSP), THRSP (gene 7069); test: LTEA_HepaRG_THRSP: Life Technologies and Expression Analysis (LTEA) Assay for Thyroid Hormone Responsive (THRSP) using HepaRG (AID 2283536; active = hit-call score of the fitted dose curve at least 0.9, where 1 is the maximum; inactive = score below 0.9); settings: mRNA level, 48 h; actives raise or lower the signal
# How it was run: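 qRT-PCR read-out (Fluidigm TaqMan), housekeeping-normalized (ACTB/GAPDH/POLR2A). HepaRG, 48 h chemical exposure, 8-pt half-log series from 100 uM in 0.5% DMSO, duplicates. Bidirectional curve fit vs 0.5% DMSO baseline.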
# [12] = read-out: Cellular tumor antigen p53 (Homo sapiens) (UniProt P04637); test: LTEA_HepaRG_TP53: Life Technologies and Expression Analysis (LTEA) Assay for Tumor Protein P53 (TP53) using HepaRG (AID 2283537; active = hit-call score of the fitted dose curve at least 0.9, where 1 is the maximum; inactive = score below 0.9); settings: mRNA level, 48 h; actives raise or lower the signal
# How it was run: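 TP53 transcript measured by qRT-PCR, normalized to three housekeeping genes, after 48 h treatment of human HepaRG cultures with chemicals from 100 uM downward in half-log steps (0.5% DMSO vehicle, serum-free induction medium). Up- or down-regulation fitted against DMSO.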
# [13] = TOX21_p53_BLA_p2_viability: Viability Assessment in the Tox21 HCT-116 p53 Agonism Beta-lactamase Assay, Phase 2 (AID 2283591);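 also: compound exposure lasted 16 h at 37 °C; actives lower the ATP signal meaning cytotoxicity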
# How it was run: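 HCT116 p53-bla cells, 4000/well, dosed after 5 h plating (217-fold dilution of DMSO stocks) and incubated 16 h at 37C. Viability taken as cellular ATP by CellTiter-Glo luminescence after 30 min RT; signal loss marks cytotoxicity.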
# [14] = TOX21_p53_BLA_p3_viability: Viability Assessment in the Tox21 HCT-116 p53 Agonism Beta-lactamase Assay, Phase 3 (AID 2283593);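 also: cells exposed to compound for 16 h before reading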
# How it was run: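 HCT116 cells, 4000/well, dosed 5 h after plating by pin transfer (217-fold dilution from DMSO stock) and incubated 16 h at 37C, 5% CO2. Viability read as ATP luminescence with CellTiter-Glo after 30 min at room temperature.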
# [15] = target: Cellular tumor antigen p53 (Homo sapiens) (UniProt P04637); test: TOX21_p53_BLA_p3_ratio: Tox21 HCT-116 p53 Agonism Beta-lactamase Assay, Ratio, Phase 3 (AID 2283596)
# How it was run: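 Cells were seeded at 4000/well, rested 5 h at 37C, then dosed with DMSO compound solutions (217-fold dilution) for 16 h. CCF4-AM substrate was loaded for 2 h at room temperature, and the 460/530 nm emission ratio was fitted for gain of signal versus DMSO.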
# [16] = TOX21_p53_BLA_p4_viability: Viability Assessment in the Tox21 HCT-116 p53 Agonism Beta-lactamase Assay, Phase 4 (AID 2283597);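 also: hits lower the luminescence signal meaning cytotoxicity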
# How it was run: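 In this multiplexed secondary endpoint, HCT116 cells (4000 per well, compound at 5 h, 16 h treatment) received CellTiter-Glo after the beta-lactamase read. Luminescence after 30 min RT reflects ATP, and falling signal marks cytotoxicity.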
# [17] = target: Cellular tumor antigen p53 (Homo sapiens) (UniProt P04637); test: TOX21_p53_BLA_p5_ratio: Tox21 HCT-116 p53 Agonism Beta-lactamase Assay, Ratio, Phase 5 (AID 2283599)
# How it was run: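 HCT-116 p53-bla cells (4000/well) plated 5 h, dosed with compound (217-fold DMSO dilution) for 16 h at 37 C; CCF4-AM substrate 2 h at room temperature. Activity is the 460/530 nm emission ratio (405 nm excitation), fitted in gain-of-signal direction versus DMSO.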
# [18] = target: Cellular tumor antigen p53 (Homo sapiens) (UniProt P04637); test: TOX21_p53_BLA_p4_ratio: Tox21 HCT-116 p53 Agonism Beta-lactamase Assay, Ratio, Phase 4 (AID 2283601)
# How it was run: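 HCT-116 p53 beta-lactamase reporter cells (4000/well) preincubated 5 h, then compound (217-fold dilution of DMSO stock) for 16 h at 37C. CCF4-AM substrate added 2 h at room temperature; 460/530 nm emission ratio fitted upward versus DMSO.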
# [19] = target: Cellular tumor antigen p53 (Homo sapiens) (UniProt P04637); test: TOX21_p53_BLA_p2_ratio: Tox21 HCT-116 p53 Agonism Beta-lactamase Assay, Ratio, Phase 2 (AID 2283592)
# How it was run: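 DMSO-normalized, positive-direction endpoint derived from the 460 nm/530 nm FRET ratio in HCT116 p53 beta-lactamase reporter cells exposed 16 h at 37C and loaded with CCF4-AM for 2 h.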
# [20] = Tanguay_ZF_120hpf_YSE_legacy: (Legacy) Oregon State University Tanguay Lab 120 Hour Post-fertilization zebrafish Assay for Yolk Sac Edema (AID 2283634)
# How it was run: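 Single dechorionated embryos were held in sealed plates at 28C with test chemical (0.64% DMSO final) from 6 hpf until 120 hpf. Edema of the yolk sac was then recorded as a binary endpoint; non-mortality endpoints were skipped for dead embryos.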
# Sequence of Cellular tumor antigen p53 (Homo sapiens) (P04637 whole entry, looked up): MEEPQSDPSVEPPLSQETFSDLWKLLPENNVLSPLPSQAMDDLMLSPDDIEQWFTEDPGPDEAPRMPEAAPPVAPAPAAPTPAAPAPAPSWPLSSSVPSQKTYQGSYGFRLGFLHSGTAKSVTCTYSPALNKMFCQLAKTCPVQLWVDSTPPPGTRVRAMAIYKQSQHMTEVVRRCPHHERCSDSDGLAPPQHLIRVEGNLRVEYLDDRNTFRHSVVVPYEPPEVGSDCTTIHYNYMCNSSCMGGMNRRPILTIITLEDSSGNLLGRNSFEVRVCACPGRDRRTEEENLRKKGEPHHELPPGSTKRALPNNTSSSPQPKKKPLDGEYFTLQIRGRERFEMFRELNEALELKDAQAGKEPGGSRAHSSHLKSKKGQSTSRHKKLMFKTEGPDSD
smiles,measurement,setting,value
S=C(S)NCCNC(=S)S.[Mn+2].[S-]C([S-])=NCCN=C([S-])[S-].[Zn+2],AC50,[1],6.38 µM (active)
same,outcome,[1],inactive
same,AC50,[2],1.21 µM (active) and 2.33 µM (active)
same,outcome,[2],inactive
same,AC50,[3],1.25 µM (active) and 1.46 µM (active) and 1.2 µM (active)
same,AC50,[4],2.12 µM (active) and 1.74 µM (active)
same,AC50,[5],908 nM (active) and 953 nM (active)
same,AC50,[6],1.58 µM (active) and 1.57 µM (active) and 1.84 µM (active)
same,outcome,[7],inactive
same,outcome,[8],inactive
same,outcome,[9],inactive
same,outcome,[10],inactive
Oc1ccc(C(c2ccc(O)cc2)C(Cl)(Cl)Cl)cc1,AC50,[1],79.2 µM (active)
same,AC50,[2],87.3 µM (active)
same,outcome,[11],inactive
same,AC50,[12],90.4 µM (active)
same,AC50,[3],88.5 µM (active)
same,AC50,[4],79.2 µM (active)
same,AC50,[5],74.1 µM (active)
same,AC50,[6],76.4 µM (active)
same,AC50,[13],54.6 µM (active) and 45.9 µM (active)
same,AC50,[14],46.1 µM (active)
same,outcome,[14],inactive
same,AC50,[15],72.1 µM (active) and 74.2 µM (active)
same,AC50,[16],38.3 µM (active) and 80.7 µM (active)
same,AC50,[17],80.8 µM (active) and 85.1 µM (active)
same,AC50,[18],64.5 µM (active) and 82.7 µM (active)
same,outcome,[7],inactive
same,AC50,[8],63.4 µM (active)
same,outcome,[9],inactive
same,AC50,[10],138 µM (active)
C[C@]12C[C@H](O)[C@H]3[C@@H](CCC4=CC(=O)CC[C@@]43C)[C@@H]1CC[C@@H]2C(=O)CO,outcome,[1],inactive
same,outcome,[2],inactive
same,outcome,[12],inactive
same,AC50,[3],50 µM (active)
same,outcome,[4],inactive
same,outcome,[5],inactive
same,outcome,[6],inactive
same,outcome,[13],inactive
same,outcome,[19],inactive
same,outcome,[14],inactive
same,outcome,[15],inactive
same,outcome,[16],inactive
same,outcome,[17],inactive
same,outcome,[18],inactive
same,outcome,[7],inactive
same,outcome,[20],inactive
same,outcome,[8],inactive
same,outcome,[9],inactive
same,outcome,[10],inactive
CN(C)C(=O)Nc1ccc(Cl)c(Cl)c1,outcome,[1],inactive
same,outcome,[2],inactive
same,AC50,[11],27.2 µM (active)
same,outcome,[12],inactive
same,AC50,[3],23.5 µM (active)
same,outcome,[4],inactive
same,AC50,[5],21.7 µM (active)
same,outcome,[6],inactive
same,outcome,[13],inactive
same,outcome,[14],inactive
same,outcome,[15],inactive
same,outcome,[16],inactive
same,outcome,[17],inactive
same,outcome,[18],inactive
same,outcome,[7],inactive
same,outcome,[8],inactive
same,outcome,[10],inactive
COC(=O)c1ccccc1C(=O)O,outcome,[1],inactive
same,outcome,[2],inactive
same,outcome,[11],inactive
same,outcome,[12],inactive
same,outcome,[3],inactive
same,outcome,[4],inactive
same,outcome,[5],inactive
same,outcome,[6],inactive
same,outcome,[15],inactive
same,outcome,[16],inactive
same,outcome,[7],inactive
same,outcome,[20],inactive
same,outcome,[8],inactive
same,outcome,[10],inactive
C[C@]12CC[C@@H]3c4ccc(O)cc4C[C@@H](CCCCCCCCCS(=O)CCCC(F)(F)C(F)(F)F)[C@H]3[C@@H]1CC[C@@H]2O (stereo partly drawn),outcome,[1],inactive
same,AC50,[2],0.0802 µM (active)
same,AC50,[12],0.0628 µM (active)
same,AC50,[3],26.9 µM (active)
same,AC50,[4],50 µM (active)
same,AC50,[5],0.0493 µM (active)
same,outcome,[6],inactive
same,outcome,[13],inactive
same,outcome,[14],inactive
same,outcome,[15],inactive
same,outcome,[16],inactive
same,outcome,[17],inactive
same,outcome,[18],inactive
same,outcome,[7],inactive
same,outcome,[8],inactive
same,outcome,[9],inactive
same,outcome,[10],inactive
